From PubChem BioAssay AID1490 (National Center for Advancing Translational Sciences (NCATS), 2009) come the findings set out here.

The campaign covered roughly 310,000 compounds. About 11,000 (3.5%) were called active. Another 4% or so got no clear call; they are omitted. This is one part of a sample in which actives are shown more often than they occur. Calls come from the whole dose curve; as a rule, active = well fitted inhibition curve with a large enough effect; inconclusive = small, poorly fitted or top-dose-only effect, or another doubt; inactive = no such curve, though single readings can be large or run the other way.
Potency is the fitted concentration of half-maximal effect.

For the assay, the target named is 4'-phosphopantetheinyl transferase ffp (Bacillus subtilis) (UniProt Q9F4F7). Briefly: qHTS Assay for Inhibitors of Bacillus subtilis Sfp phosphopantetheinyl transferase (PPTase).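 For largest response in the series, negative = inhibition: 0% = enzyme reaction without inhibitor and -100% = no enzyme wells.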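 Note: the enzyme is Sfp with the accession as filed and its product quenches rhodamine fluorescence.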 The note with it: Biochemical Sfp PPTase activity. In outline: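 Sfp 15 nM + cpd, 15 min RT; start w/ rhodamine-CoA 5 uM, BHQ-2-YbbR 12.5 uM (final); 50 mM Hepes pH 7.6, 10 mM MgCl2, 0.01% NP-40, 0.01% BSA; read 525/598 nm at 0 and 30 min.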
With `N#Cc1ccc(/C=C2\CCn3c2nc2cc(C(=O)O)ccc2c3=O)cc1`, the largest response in the series, negative = inhibition is 31.1% (inactive).
In the case of `Cc1cc(O)ccc1-c1cnc2ccccc2n1`, the Potency was 50.1 µM (active).
As for `COc1ccc2oc(C(=O)NCC(Cc3ccccc3)N(C)C)c(C)c2c1` (stereo not drawn), the largest response in the series, negative = inhibition is -0.769% (inactive).
As to `COc1ccc(CS(=O)/C(Cl)=C(/Cl)C(=O)Nc2ccc(OC)nc2)cc1` (stereo not drawn), the Potency is 14.1 µM (active).
For `Cc1ccc(S(=O)(=O)N/N=C\c2cc3c(cc2[N+](=O)[O-])OCO3)cc1`, the largest response in the series, negative = inhibition was -17.6% (inactive).
As for `CN1C2CCC1CC(NC(=O)c1ccc([N+](=O)[O-])cc1)C2` (stereo not drawn), the largest response in the series, negative = inhibition is 9.32% (inactive).
With `COc1cc(/C=C/C(=O)O)cc(S(=O)(=O)Nc2ccccc2C(=O)NCCc2ccccc2)c1OC`, the largest response in the series, negative = inhibition was 13.6% (inactive).
As to `Cc1ccc(/C=C2\SC(=S)N(CCC(=O)Nc3ccc(O)cc3)C2=O)cc1`, the largest response in the series, negative = inhibition was 15.8% (inactive).
Take `COc1cccc(CNC(=O)C2CCCN(c3ncnc4c3nc3n4CCCCC3)C2)c1` (stereo not drawn): the largest response in the series, negative = inhibition is 3.29% (inactive).
Take `Cc1cccc2c1-c1sc(C(=O)NCCCN3CCc4ccccc4C3)cc1CO2`: the Potency is 44.7 µM (active).
For the compound `COc1cccc(OCC(=O)Nc2ccccc2C(N)=O)c1`, the largest response in the series, negative = inhibition is 10.7% (inactive).
Regarding `O=C(CCN1c2ccccc2Sc2ccccc21)Nc1ccccc1`, the largest response in the series, negative = inhibition was -1.89% (inactive).
Regarding `COc1ccc(CCNC(=O)CCCCCNC(=O)N2CCn3c2nc2ccccc23)cc1OC`, the largest response in the series, negative = inhibition was 4.84% (inactive).
On to `Cc1cccc(OCC(=O)Nc2ccc(NC(=O)c3ccco3)c(C)c2)c1`, for which the largest response in the series, negative = inhibition was 16.8% (inactive).
As to `Cc1cc(C)nc(N/N=C/c2ccc([N+](=O)[O-])o2)n1`, the Potency is 79.4 µM (active).
In the case of `O=C(NCCCO)c1cc2c([nH]c3ccccc32)c(-c2ccc(F)cc2)n1`, the largest response in the series, negative = inhibition is -19.4% (inactive).
Take `CCOC(=O)C(C)n1cnc2c(nnn2-c2ccc(F)cc2)c1=O` (stereo not drawn): the largest response in the series, negative = inhibition was 8.12% (inactive).
Consider `CCc1nn(CCCC(=O)Nc2ccc(C)c(C)c2)c(=O)c2cc3occc3n12`, for which the largest response in the series, negative = inhibition is 5.57% (inactive).
Turning to `COCCOC(=O)c1sc(=S)n(CCOC)c1N`, the Potency is 25.1 µM (active).
Consider `CCOc1cc(/C=N/O)ccc1OCc1ccccc1F`, for which the largest response in the series, negative = inhibition is 2.28% (inactive).
Consider `Cc1ccc(-c2ccc(=O)n(Cc3ccc(F)cc3Cl)n2)cc1`, for which the largest response in the series, negative = inhibition is -21.9% (inactive).
For `CCNC(=S)Nc1ccc(OC(F)(F)F)cc1`, the largest response in the series, negative = inhibition was 14.8% (inactive).
In the case of `CC1CCN(S(=O)(=O)c2ccc3c(ccn3CC(=O)O)c2)CC1`, the largest response in the series, negative = inhibition is 13.3% (inactive).
Still for that read-out and setting: in the case of `O=C(Cn1nc(C(=O)O)c2ccccc2c1=O)Nc1ccc(F)cc1` it was 1.99% (inactive).
Regarding `Nn1c(SCC(=O)Nc2nccs2)nncc1=O`, the Potency was 22.4 µM (active).
For the compound `COc1ccc(-c2nn(-c3ccccc3)cc2/C=C2/SC(=S)N(CCCC(=O)O)C2=O)c(C)c1`, the Potency was 56.2 µM (active).
For the compound `CC(CCc1ccccc1)NC(=O)c1cnc(Cl)c(Cl)c1` (stereo not drawn), the largest response in the series, negative = inhibition is 8.93% (inactive).
With `CCOC(=O)c1c(NC(=O)Cn2nc(C(F)(F)F)cc2C)sc2c1CCC2`, the largest response in the series, negative = inhibition was -2.66% (inactive).
On to `C=CCN1CCN(C(=O)CCCc2ccccc2)CC1`, for which the largest response in the series, negative = inhibition was 13.4% (inactive).
For the compound `Cc1ccc(F)c(NC(=O)CCOc2ccccc2C)c1`, the largest response in the series, negative = inhibition is -1.65% (inactive).
The same measure, in the same setting: in the case of `C=CCOc1cccc(CNCc2cccnc2)c1` it was -13.5% (inactive); in that of `Cc1ccc(NC2CCCN(C(=O)CCc3cn[nH]c3)C2)cc1C` (stereo not drawn), 7.06% (inactive).
In the case of `Cn1c(SCC(=O)Nc2ccc(Br)cc2F)nnc1-c1ccco1`, the largest response in the series, negative = inhibition is 1.27% (inactive).
With `CCn1c(CNC(=O)c2cc(OC)c(OC)c(OC)c2)cc2cc(C)ccc21`, the largest response in the series, negative = inhibition was -13.9% (inactive).
Same read-out and setting: in the case of `CCCC(=O)n1nc(-c2ccccc2)nc1N` it was -3.09% (inactive); in that of `O=C(C1CCC1)N1CCN(c2ccccc2)CC1`, 17.5% (inactive); in that of `O=C(NN1C(=O)C2C3C=CC(C4CC34)C2C1=O)c1ccc(Cl)cc1` (stereo not drawn), 27.6% (inactive).
In the case of `CCOC(=O)N1CCN(S(=O)(=O)N2CCCC(C(=O)NCCCN3CCC(C)CC3)C2)CC1` (stereo not drawn), the largest response in the series, negative = inhibition is 6.69% (inactive).
With `C=CCc1ccccc1OCC(O)CN1CCN(CCO)CC1` (stereo not drawn), the largest response in the series, negative = inhibition was 5.68% (inactive).
With `COc1ccc(N2CCN(C(=O)CSc3nc4cc(OC)c(OC)cc4cc3C#N)CC2)cc1`, the Potency was 63.1 µM (active).
Take `Cc1nc2nc(SCC(=O)NCc3ccco3)nn2c(C)c1Cc1ccccc1`: the Potency is 50.1 µM (active).
For the compound `CC1(c2ccccc2Cl)NC(=O)N(CC(=O)NC(=O)NCc2ccco2)C1=O` (stereo not drawn), the Potency was 79.4 µM (active).
Take `Cc1ccc(C(=O)Nc2sc(Cc3ccc4c(c3)OCO4)c(C)c2C(N)=O)cc1`: the largest response in the series, negative = inhibition was -3.41% (inactive).
With `Cc1cc(C)cc(NC(=O)C2CCN(c3nc(C)cc(C)n3)CC2)c1`, the largest response in the series, negative = inhibition is 9.84% (inactive).
`COc1ccc(CCNC(=O)c2nnc(CS(=O)(=O)c3ccccc3)o2)cc1OC`: the largest response in the series, negative = inhibition is 9.29% (inactive).
Regarding `O=S(=O)(NC1CCCCC1N1CCC(O)CC1)c1ccc(Cl)cc1` (stereo not drawn), the largest response in the series, negative = inhibition was 10.1% (inactive).
On the same count and under the same terms, in the case of `COc1cc(CN2CC(C)CC(C)C2)cc([N+](=O)[O-])c1O` (stereo not drawn) it was -8.11% (inactive); in that of `O=C(NCc1ccc(Cl)cc1)NCc1ccc(Cl)cc1`, -3.32% (inactive).
